Source: PubChem BioAssay (National Center for Advancing Translational Sciences (NCATS))
The list is not random: actives were taken first. Their share in the collection is about 2.3%.
A549 tox: A549 cytotoxicity, counter-screen for Nrf2 inhibitors. A549 ARE-Fluc cells, CellTiter-Fluor viability, 18-24 h. Potency, µM (doses to about 46 µM), without a hit: at the highest dose activity change, negative = cytotoxicity, most hits filed as inhibitors. 390,000 compounds, 0.16% hits; further: potency means the concentration at half of the fitted maximal effect; on the % scale 0 is the no-effect control and ±100 the full control effect
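A549 ARE-Fluc cells in 5% FBS OPTI-MEM, 5000 cells/well, rested 2 h then exposed to compounds in concentration-response for 18-24 h at 37 °C. Viability by CellTiter-Fluor fluorescence (Ex 405/Em 525) after 30 min; luciferase luminescence (BugLite, 15 min, RT) read afterwards.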
IL-2 act: IL-2 activation | 360,000 compounds, 0.065% hits | activation, % (series mostly up to about 46 µM) | IL-2 activation reporter assay, cell-based qHTS; stimulated with anti-CD3/CD4/CD28 beads; in transgenic mouse T cells; in the data active means activation above about 50%; inconclusive means mostly about 30% to 49%; further: 0% is about no effect
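First, unstimulated transgenic mouse T cells were exposed to compound for 60 min. Next, anti-CD3/anti-CD4-coated beads with anti-CD28 were added. Finally, after 18 h at 37 degrees C, EGFP and DsRed were imaged.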
Nrf2 activator: activates Nrf2 signaling; AREc32 ARE-luciferase reporter (MCF7-derived line), luminescence, 24 h; Potency, µM (highest dose often 46.1 µM), without a hit: at the top dose activation, hits mostly activators; 410,000 compounds, 0.31% hits; further: potency means the concentration at half of the fitted maximal effect; % of control where 0% means no effect; nearly all actives have a fitted effect of over 65% in size
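Quantitative high-throughput format: AREc32 reporter cells, 1000 per well, received compound by pin transfer and were incubated 24 hr at 37 deg C, 5% CO2, before Steady-Glo luminescence detection.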
Nrf2 inh: blocks Nrf2 signaling. A549 ARE-Fluc reporter, luciferase luminescence, 18-24 h. Potency, µM (doses to about 46 µM), for inactives: at the top dose activity change, negative = inhibition, actives largely listed as inhibitors. 360,000 compounds, 2.1% hits; further: potency means the concentration at half of the fitted maximal effect; on the % scale 0 is the no-effect control and ±100 the full control effect; nearly all actives have a fitted effect of over 60% in size
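Reporter: ARE-Fluc in A549. Exposure: 18-24 h, 37 °C, 5% CO2, 5% FBS OPTI-MEM. Readouts: fluorescent cytotoxicity (CellTiter-Fluor), then luminescent Nrf2 signal after BugLite.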
Starred values were filed as active, the others as inactive; ? = inconclusive; · = not tested or not shown; [ ] = remark or other dose. Unless noted, the call rests on the fitted dose curve; in most records, active means well fitted curve in the direction sought with a large enough effect; inconclusive means small, poorly fitted or top-dose-only effect, or another doubt; inactive means no such curve, though single readings can be large; an effect the other way counts as inactive or inconclusive.

SMILES	A549 tox	IL-2 act	Nrf2 activator	Nrf2 inh
O=C(O)c1cc(F)c(S(=O)(=O)N2CCN(S(=O)(=O)c3ccc4c(c3)OCCO4)CC2)cc1F	-2.9%	·	·	?
CC1CCN(S(=O)(=O)c2cccc(C(=O)NCC3CCCO3)c2)CC1 (configuration not stated)	2.4%	-3.1	-0.4%	13µM*
COC(=O)c1sccc1NC(=O)c1ccc(Br)o1	0.3%	-0.3	5.62µM*	27.3%
O=c1oc2ccccc2nc1/C=C(O)/C=C/c1ccc(F)cc1	-7.1%	-1.8	17.8µM*	10.8%
O=C(Nc1ccc(F)cc1)Nc1ccc2snnc2c1	-23.5%	·	0.3%	23.1µM*
O=C(c1ccc2c(c1)N(Cc1ccc(Cl)cc1)C(=O)c1ccccc1S2(=O)=O)N1CCCC1	-3.4%	·	4.7%	-6.9%
CNC(=O)/C(C#N)=C/c1c(N(Cc2ccccc2)Cc2ccccc2)nc2ccccn2c1=O	23.1µM*	-1.2	4.9%	?
CCOc1ccc(S(=O)(=O)NCCc2csc3nc(-c4ccc(F)cc4)nn23)cc1	-13.5%	·	3.6%	·
Cc1cc(OCCCCOc2ccc(S(N)(=O)=O)c(C)c2)ccc1S(N)(=O)=O	-5.9%	2.5	9.1%	11.6µM*
Clc1cc(Cl)cc(Nc2ncnc(-n3cccc3)n2)c1	1.5%	-0.8	2µM*	-10.6%
S=C1Cc2ccccc2N1	16.4µM*	3.7	-1.4%	11.6µM*
Cc1cc(Nc2cccc(Cl)c2)nc2ccc(NC(=O)Cc3c(F)cccc3Cl)cc12	-10.4%	·	3.5%	-28.1%
CN(C1=NC(=O)C(CC(=O)Nc2ccc(Br)cc2)S1)c1ccc(O)cc1 (configuration not stated)	-13.9%	-2.1	0.2%	23.1µM*
O=S(=O)(Nc1nc2ccccc2nc1NCc1ccco1)c1ccc(Cl)cc1	-12.9%	-0.7	8.0%	20.6µM*
O=C(CSc1ccc2ccccc2c1)Nc1ccncc1	-9.9%[1.84 µM]	0.1	-0.1%	7.31µM*
Cc1ccccc1N1CC(c2nc3ccccc3n2CCC2CCCCC2)CC1=O (configuration not stated)	-1.7%	·	-4.3%	23.1µM*
CCOc1ccccc1Nc1nc2ccccc2nc1NS(=O)(=O)c1ccc(Cl)cc1	3.7%	·	-0.3%	?
Cc1cc2c(s1)c1cnn(Cc3c(F)c(F)cc(F)c3F)c(=O)c1n2C	-0.2%	·	·	-9.5%
CCC(C)NC(=O)CSc1nc2cc3c(cc2c(=O)n1CCCCCC(=O)NCc1ccc(OC)cc1)OCO3 (configuration not stated)	-0.6%	·	-0.6%	·
Cc1ccc(-n2c(SCC(=O)Nc3cccc(S(N)(=O)=O)c3)nc3ccccc32)cc1	?	1.4	3.2%	20.6µM*
Cc1cncn1CCc1nc2c3ccccc3nc(SCC(=O)Nc3cccc(Cl)c3)n2n1	16.4µM*	-5.6	16.3%	-17.8%
CCC1([N+](=O)[O-])COC(C=Cc2ccccc2)OC1 (configuration not stated)	1.6%	-0.5	4.1%	?
Cn1cc([C@@H]2C[C@H]3CN(Cc4cccc(Cl)c4)C(=O)[C@]34CCCN24)c(-c2ccccc2)n1	?	-1.7	-0.7%	20.6µM*
CCCn1c(SCc2nc3ccccc3s2)n[nH]c1=O	3.9%	0.5	9.7%	?
NS(=O)(=O)c1ccc(CCNC(=O)Nc2ccc(Cl)c(Cl)c2)cc1	-26.8%	-2.1	-0.2%	20.6µM*
CCn1c(-c2cc(-c3ccc(C)cc3)nc3ccccc23)n[nH]c1=S	-6.0%	-1.7	0.4%	-15.3%
Cc1cncn1CCc1nc2c3ccccc3nc(SCC(=O)Nc3ccc(F)cc3)n2n1	-0.4%	·	-0.8%	·
COc1cccc(OC)c1C(=O)Nc1ccc(-c2nc3ncccc3o2)cc1	-8.9%	·	3.7%	-16.2%
CCC1CCCCN1C(=O)c1ccc([N+](=O)[O-])o1 (configuration not stated)	-1.3%	-0.5	20µM*	13.8%
COc1ccc(CCCc2nnc(SCC(=O)NN)o2)cc1	-1.0%	-2.1	-0.8%	0.4%
